This note sets out measurements from the supplement of paper PMC6089552.

The subject of the test is A673/TR/shEF. The test is described as follows: cell viability (LOESS-normalised, relative to median of negative controls) (log2 ratio); higher = more viable cells (less compound effect), active = hit call of the paper (over 3 MAD below the median). The following applies: treatment time: 72 h. The method in brief: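 For three days, A673/TR/shEF Ewing sarcoma cells in 384-well plates (1,500 per well) were treated with library compounds at two or more concentrations or with DMSO controls, after doxycycline had been added or withheld 24 h beforehand to induce EWS-FLI1 shRNA knockdown. Viability was read by CellTiter-Glo luminescence on an Envision reader. The data were LOESS-corrected per plate, divided by the median of negative controls and log2-transformed.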

Setting [1] is: 0.25 µM, library screen: screen1, EWS-FLI1 expression: high (no doxycycline).
[2] abbreviates: 0.25 µM, library screen: screen1, EWS-FLI1 expression: low (doxycycline-induced shRNA knockdown).
Where [3] appears, read: 2.5 µM, library screen: screen1, EWS-FLI1 expression: high (no doxycycline).
The mark [4] stands for this setting: 2.5 µM, library screen: screen1, EWS-FLI1 expression: low (doxycycline-induced shRNA knockdown).
Setting [5] is: 0.25 µM, library screen: screen2, EWS-FLI1 expression: high (no doxycycline).
Setting [6] is: 0.25 µM, library screen: screen2, EWS-FLI1 expression: low (doxycycline-induced shRNA knockdown).
Where [7] appears, read: 2.5 µM, library screen: screen2, EWS-FLI1 expression: high (no doxycycline).
Where [8] appears, read: 2.5 µM, library screen: screen2, EWS-FLI1 expression: low (doxycycline-induced shRNA knockdown).

In all, about 3,200 compounds went through this assay and about 300 (9.4%) showed activity. The sample holds actives, similar compounds and a random draw of the others, so the mix is not that of the screen. A number with no mark means an inactive call.

With `COc1ccc2c(c1)[C@@]1(C)CCC(=O)C[C@H]1CC2`, the “cell viability (log2)” value is 0.0614 under setting [1], 0.0537 under setting [2], 0.105 under setting [3] and 0.0269 under setting [4].
For the molecule `Clc1ccc(C(c2ccc(Cl)cc2)n2cc[n+](CC(OCc3ccc(Cl)cc3Cl)c3ccc(Cl)cc3Cl)c2)cc1` (stereo not given), the “cell viability (log2)” value under setting [5] was 0.138, the “cell viability (log2)” value under setting [6] is 0.0728, the “cell viability (log2)” value under setting [7] was 0.0573 and the “cell viability (log2)” value under setting [8] is 0.0822.
For the molecule `NCCCCCCNS(=O)(=O)c1cccc2c(Cl)cccc12`, the “cell viability (log2)” value by setting is: under setting [1], 0.066; under setting [2], 0.0556; under setting [5], 0.156; under setting [6], 0.0625; under setting [3], 0.0432; under setting [4], 0.0443. Besides, the “cell viability (log2)” value under setting [7] is 0.141 and the “cell viability (log2)” value under setting [8] was 0.102.
As to `COc1ccccc1N1CCN(CCCCNS(=O)(=O)c2cccc3c(N(C)C)cccc23)CC1`, the “cell viability (log2)” value by setting is: under setting [5], 0.171; under setting [6], 0.0777; under setting [7], 0.0423; under setting [8], 0.0929.
On the same counts, the results for `NCCCCNS(=O)(=O)c1cccc2c(Cl)cccc12` are -0.151 (active), 0.0648, 0.0418 and 0.0582.
As for `O=C(Oc1cc(O)c2c(c1)O[C@H](c1cc(O)c(OC(=O)c3cc(O)c(O)c(O)c3)c3c(O)c(=O)cc(C4Oc5cc(O)cc(O)c5C[C@H]4O)cc13)[C@H](O)C2)c1cc(O)c(O)c(O)c1` (stereo not given in full), the “cell viability (log2)” value is, setting by setting: under setting [1], 0.0686; under setting [2], 0.0559; under setting [3], 0.0408; under setting [4], 0.0509.
Regarding `CC12CC[C@](C)(C(=O)O)CC1C1=CC(=O)[C@@H]3C4(C)CC[C@H](OC(=O)CCC(=O)O)C(C)(C)[C@@H]4CCC3(C)[C@]1(C)CC2` (stereo not given in full), the “cell viability (log2)” value is 0.0741 under setting [1], -0.061 under setting [2], 0.0857 under setting [3] and -0.0474 under setting [4].
Regarding `CC(=O)OC1CCC2(C)C(CCC3C2CCC2(C)C3CC3OC4(CCC(C)CO4)C(C)C32)C1` (stereo not given), the “cell viability (log2)” value is, setting by setting: under setting [1], 0.0872; under setting [2], 0.0698; under setting [3], 0.151; under setting [4], 0.0624.
Take `CC(=O)OC1CCC2(C)C(CCC3C2CC(=O)C2(C)C3CC3OC4(CCC(C)CO4)C(C)C32)C1` (stereo not given): the “cell viability (log2)” value runs as follows: under setting [1], 0.0619; under setting [2], 0.0314; under setting [3], 0.0226; under setting [4], 0.0969.
Consider `COc1ccc(/C=C/C(=O)O)cc1O`, for which the “cell viability (log2)” value under setting [1] was 0.0659, the “cell viability (log2)” value under setting [2] was -0.0174, the “cell viability (log2)” value under setting [3] was 0.0725 and the “cell viability (log2)” value under setting [4] is 0.0415.
The like results for `C[C@]12CC[C@@H]3c4ccc(O)cc4CC[C@H]3[C@@H]1CC[C@@H]2OC(=O)CCC1CCCC1` were, in that order, -0.302 (active), 0.00213, 0.197 and 0.299.
On the same counts, the results for `CCCCC(=O)O[C@H]1CC[C@H]2[C@@H]3CCc4cc(O)ccc4[C@H]3CC[C@]12C` are 0.0993, -0.0254, 0.16 and 0.0807.
Consider `CCC(=O)O[C@H]1CC[C@H]2[C@@H]3CCc4cc(O)ccc4[C@H]3CC[C@]12C`, for which the “cell viability (log2)” value is 0.0933 under setting [1], 0.137 under setting [2], 0.162 under setting [3] and 0.0928 under setting [4].
On to `CS(=O)(=O)Nc1ccc([N+](=O)[O-])cc1Oc1ccccc1`, for which the “cell viability (log2)” value is, setting by setting: under setting [1], 0.147; under setting [2], 0.0914; under setting [5], 0.0788; under setting [6], -0.000657; under setting [3], 0.123; under setting [4], 0.11. Further, the “cell viability (log2)” value by setting is: under setting [7], 0.101; under setting [8], 0.0459.
For the molecule `O=[N+]([O-])c1ccc(Oc2ccc(Br)cc2)c(C(O)[P+](=O)O)c1` (stereo not given), the “cell viability (log2)” value is 0.0442 (0.025 µM, library screen: screen1, EWS-FLI1 expression: high (no doxycycline)); 0.0701 (0.025 µM, library screen: screen1, EWS-FLI1 expression: low (doxycycline-induced shRNA knockdown)); 0.235 under setting [1]; 0.0171 under setting [2]; -0.289 (active) under setting [3]; -0.0253 under setting [4]. The “cell viability (log2)” value (25 µM, library screen: screen1, EWS-FLI1 expression: high (no doxycycline)) was -0.404 (active) and the “cell viability (log2)” value (25 µM, library screen: screen1, EWS-FLI1 expression: low (doxycycline-induced shRNA knockdown)) was -0.0834.
For `O=C(NC(=S)Nc1ncc(Br)cc1Br)c1cccs1`, the “cell viability (log2)” value reads like this: under setting [1], 0.112; under setting [2], -0.086; under setting [3], 0.132; under setting [4], 0.0575.
On the same counts, the results for `COc1c(Cl)ccc(Cl)c1C(=O)O` are 0.0938, 0.128, 0.0992 and 0.17.
For `CC(=O)O[C@H]1CC[C@]2(C)C3=CC(=O)[C@@]4(C)C(C[C@@H]5OC6(OCC(C)CC6Br)[C@@H](C)[C@@H]54)C3CC[C@H]2C1` (stereo not given in full), the “cell viability (log2)” value is 0.0329 under setting [1], 0.0911 under setting [2], 0.172 under setting [3] and 0.139 under setting [4].
Consider `CC(C)(C)OC(=O)C(C)(N)c1ccc(Cl)cc1` (stereo not given), for which the “cell viability (log2)” value reads like this: under setting [5], 0.157; under setting [6], 0.0841; under setting [7], 0.151; under setting [8], 0.141.
With `C#Cc1cccc(Nc2ncnc3cc(OCCOC)c(OCCO)cc23)c1`, the “cell viability (log2)” value runs as follows: (0.103 µM, library screen: screen3, EWS-FLI1 expression: high (no doxycycline)) -0.021; (0.103 µM, library screen: screen3, EWS-FLI1 expression: low (doxycycline-induced shRNA knockdown)) 0.0228; (0.308 µM, library screen: screen3, EWS-FLI1 expression: high (no doxycycline)) -0.00557; (0.308 µM, library screen: screen3, EWS-FLI1 expression: low (doxycycline-induced shRNA knockdown)) 0.0307; (0.926 µM, library screen: screen3, EWS-FLI1 expression: high (no doxycycline)) -0.00846; (0.926 µM, library screen: screen3, EWS-FLI1 expression: low (doxycycline-induced shRNA knockdown)) 0.063. Also, the “cell viability (log2)” value is, setting by setting: (2.8 µM, library screen: screen3, EWS-FLI1 expression: high (no doxycycline)) 0.0648; (2.8 µM, library screen: screen3, EWS-FLI1 expression: low (doxycycline-induced shRNA knockdown)) 0.0201; (8.3 µM, library screen: screen3, EWS-FLI1 expression: high (no doxycycline)) -0.0295; (8.3 µM, library screen: screen3, EWS-FLI1 expression: low (doxycycline-induced shRNA knockdown)) 0.0604; (25 µM, library screen: screen3, EWS-FLI1 expression: high (no doxycycline)) -0.0784; (25 µM, library screen: screen3, EWS-FLI1 expression: low (doxycycline-induced shRNA knockdown)) -0.0862.
